Data: PubChem BioAssay AID2284173 (EPA ToxCast)
Calls of active or inactive are those of the source. How the source made its calls: active means hit-call score of the fitted dose curve at least 0.9, where 1 is the maximum; inactive means score below 0.9.

These compounds were tested on rat KATP Antagonism, gene 24521 (assay: ERF_FR_IC_rKCNJ1: Eurofins (ERF) Potassium Ion Channel Mass Spectrometry Ligand Binding LeadHunter Assay for rat KATP Antagonism).
Method: ERF_FR_IC_rKCNJ1 is a biochemical, single-readout assay that uses extracted gene-proteins in a cell-free assay. Measurements were taken 1 hour after chemical dosing in a 96-well plate. See KATP Rat Potassium Ion Channel Binding (Antagonist Radioligand) Assay, Cerep.ERF_FR_IC_rKCNJ1 is an assay component calculated from the ERF_FR_IC_rKCNJ1 assay. It is designed to measure radioligand binding using a type of binding reporter as detected by scintillation counting with radiometry technology.Data from the assay component ERF_FR_IC_rKCNJ1 was analyzed at the assay endpoint, ERF_FR_IC_rKCNJ1, in the positive analysis fitting direction relative to DMSO as the negative control and baseline of activity. Using a type of binding reporter, loss-of-signal activity can be used to understand changes in binding as they relate to gene KCNJ1. To generalize the intended target to other relatable targets, this assay endpoint is annotated to the ion channel intended target family, where the subfamily is voltage gated (Potassium).
Rat cells are incubated for 60 minutes at room temprature with Glibenclamide (0.07 nM) as ligand and Glibenclamide-d3 (30nM) as control inhibitor. Test Sample Requirements: Minimum for 1) Screen: 60 ul of 10 mM stock -OR- 1 mg (pre-weighed) for 10 uM final testing. 2) Dose Response: 90 ul of 10 mM stock -OR- 1 mg (pre-weighed) for a top concentration at 10 uM.
In the case of O=C(/C=C/c1ccc(O)cc1)CC(=O)/C=C/c1ccc(O)cc1, the AC50 is reported as 0.88 µM (active).
